{"source": "PubChem BioAssay (NCI)", "note": "Compounds without any hit were thinned out: in the full panel of roughly 83,000, 20% have a hit.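 Assay: single dose, 48 h. Readout: percent growth (0 = no net growth; negative = cell death). Active: <10.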 A number with no mark means an inactive call. Calls of active or inactive are those of the source."}
{"test_system": "HCT-15 colon", "assay": "NCI-60 one-dose screen, 48 h (100 = growth as untreated, 0 = no growth, -100 = all killed)", "settings": "10 µM unless noted"}
{"smiles": "COC(=O)c1oc2c(C(=O)/C=C/c3ccc(OC)cc3)c(OCCN3CCOCC3)ccc2c1C", "growth": "-57% (active)"}
{"smiles": "CN(C)c1ccc(/C=N/n2c(-c3cc(F)c(Cl)cc3Cl)nn(CN3CCOCC3)c2=S)cc1", "growth": "103%"}
{"smiles": "CS(=O)(=O)OCC(COS(C)(=O)=O)C(c1ccccc1)c1ccccc1", "growth": "108%"}
{"smiles": "Nc1ncnc2c1c(C(F)(F)F)cn2[C@@H]1O[C@H](CO)[C@@H](O)[C@H]1O", "growth": "4.22% (active)"}
{"smiles": "Cc1nccc2c3ccc(OCc4cn(Cc5ccc(Br)cc5)nn4)cc3n(CCCc3ccccc3)c12", "growth": "92.8%"}
{"smiles": "[2H]c1nc(Nc2ncc(F)c(-c3cc(F)c4nc(C)n(C(C)C)c4c3)n2)c([2H])c([2H])c1CN1CCN(CC)CC1", "growth": "33.2%"}
{"smiles": "COc1cc(/C=C2/Oc3cc4occc4c(OC)c3C2=O)ccc1OCC(=O)Nc1ccncc1", "growth": "112%"}
{"smiles": "COc1ccc2c(c1)OC(N)=C(C#N)C2c1ccc(F)cc1", "note": "(stereo unspecified)", "growth": "21.9%"}
{"smiles": "CCCCCCCCCCCCCCCCNc1ccccc1", "growth": "103%"}
{"smiles": "O=C(Nc1ccc(-n2ccc3c(NC(=O)c4ccccc4)ncnc32)cc1)c1cccc(C(F)(F)F)c1", "growth": "19.7%"}
{"smiles": "COc1ccc(/C(Cl)=N/N=C(\\Cl)c2cc(OC)c(OC)c(OC)c2)cc1OC(C)=O", "growth": "100%"}
{"smiles": "O=C1C(Cl)=C(Nc2ccccc2)C(=O)C(Cl)=C1Nc1ccccc1", "growth": "109%"}
{"smiles": "O=C(Nc1ccc(-n2cc(-c3ccncc3)c(-c3ccc(O)c(Cl)c3)n2)cc1)c1cc(C(F)(F)F)cc(C(F)(F)F)c1", "growth": "34.6%"}
{"smiles": "CCn1c(C)nc([N+](=O)[O-])c1Sc1nc(N)nc2nc[nH]c12", "growth": "40.7%"}
{"smiles": "Cc1cn(C2CC(N=[N+]=[N-])C(COP(=O)(O)OP(=O)(O)OP(=O)(O)O)O2)c(=O)[nH]c1=O", "note": "(stereo unspecified)", "growth": "120%"}
{"smiles": "COc1cc(/C=C\\c2cc(/C=C\\c3ccc(O)c(OC)c3)n(C(=O)CNc3ccccc3OC)n2)ccc1O", "growth": "56.3%"}
{"smiles": "COc1ccc(Cl)cc1NC(=O)c1cc2c([nH]1)-c1nc(NC(=O)C(C)C)sc1CC2", "growth": "95.4%"}
{"smiles": "O=C(/C=C/c1ccco1)c1cccc(Nc2nc(Nc3ccccc3)nc(Nc3ccccc3)n2)c1", "growth": "72%"}
{"smiles": "O=C(Nc1ccc(-n2ccc3c(NC(=O)c4ccccc4)ncnc32)cc1)Nc1ccc(Cl)c(C(F)(F)F)c1", "growth": "-53.2% (active)"}
{"smiles": "CN(C)CCCOc1c(Br)cc(/C=C/C(=O)N(C)CCc2cc(Br)c(OCCCN(C)C)c(Br)c2)cc1Br", "growth": "9.92% (active)"}
{"smiles": "C=C(C)[C@@H]1C/C=C(\\COC(=O)[C@H](OC(C)=O)C(NC(=O)c2ccccc2)c2ccccc2)CC[C@H]2O[C@]2(C)CC/C=C(\\C)CC1", "note": "(stereo partly specified)", "growth": "89% [5 µM]"}
{"smiles": "COc1ccc(Cl)cc1NC(=O)c1cc2c([nH]1)-c1nc(NC(=O)C(C)(C)C)sc1CC2", "growth": "49.1%"}
{"smiles": "CC1CCC(C(C)C)C(NN)C1", "note": "(stereo unspecified)", "growth": "104%"}
{"smiles": "Cl[C@@H]1CCO[C@H](c2cc3ccccc3c3ccccc23)C1", "growth": "96.9%"}
{"smiles": "C[C@]12CC[C@@H]3c4ccc(O)c(N)c4CC[C@H]3[C@@H]1CC[C@@H]2O", "growth": "101%"}
{"smiles": "COc1ccc(/C=C/C(=O)c2ccc(-n3cc(CN4CCN(c5cc6c(cc5F)c(=O)c(C(=O)O)cn6C5CC5)CC4)nn3)cc2)cc1OC", "growth": "33.8%"}
{"smiles": "COc1ccc(-c2nn(-c3ccc(NC(=O)c4ccc(Cl)c(C(F)(F)F)c4)cc3)cc2-c2ccncc2)cc1Cl", "growth": "-26% (active)"}
{"smiles": "O=C(O)c1cc2ccccc2cc1Nc1ccccc1", "growth": "99.4%"}
{"smiles": "COc1ccc(Cn2cc3c(c2-c2cc(OC)c(OC)c(OC)c2)CCc2c(CO)noc2-3)cc1", "growth": "17.6%"}
{"smiles": "COc1cc(C(=O)N2CCN(C(=O)c3cc(OC)c(OCc4ccccc4)cc3N)CC2)c(N)cc1OCc1ccccc1", "growth": "130%"}
{"smiles": "Nc1ccc(S(=O)(=O)Nc2ccnn2-c2ccccc2)cc1", "growth": "100%"}
{"smiles": "COc1ccc(-c2nnc(SCC(=O)Nc3ccc(C(=O)/C=C/c4ccccc4)cc3)o2)cc1OC", "growth": "94.6%"}
{"smiles": "CCC(N)(C(=O)O)c1ccc(F)cc1", "note": "(stereo unspecified)", "growth": "104%"}
{"smiles": "COc1ccc(-c2c(C#N)cnc(N)c2-c2nc3cc(C)c(C)cc3[nH]2)cc1", "growth": "60.3%"}
{"smiles": "CC(C)(C)NCC(O)COc1c(Br)c(Br)c(Br)c2c1OC(C)(C)C2", "note": "(stereo unspecified)", "growth": "-66.9% (active)"}
{"smiles": "O=C1/C(=C/c2cccc3cnccc23)Cc2cc(F)ccc21", "growth": "87.1%"}
{"smiles": "COC(OC)C1(c2ccccc2)NC(=O)NC1=O", "note": "(stereo unspecified)", "growth": "110%"}
{"smiles": "c1cncc(-c2nc3ccccc3[nH]2)c1", "growth": "111%"}
{"test_system": "HT29 colon", "assay": "NCI-60 one-dose screen, 48 h (100 = growth as untreated, 0 = no growth, -100 = all killed)", "settings": "10 µM unless noted"}
{"smiles": "COC(=O)c1oc2c(C(=O)/C=C/c3ccc(OC)cc3)c(OCCN3CCOCC3)ccc2c1C", "growth": "-20.4% (active)"}
{"smiles": "CN(C)c1ccc(/C=N/n2c(-c3cc(F)c(Cl)cc3Cl)nn(CN3CCOCC3)c2=S)cc1", "growth": "110%"}
{"smiles": "CS(=O)(=O)OCC(COS(C)(=O)=O)C(c1ccccc1)c1ccccc1", "growth": "100%"}
{"smiles": "Nc1ncnc2c1c(C(F)(F)F)cn2[C@@H]1O[C@H](CO)[C@@H](O)[C@H]1O", "growth": "1.42% (active)"}
{"smiles": "Cc1nccc2c3ccc(OCc4cn(Cc5ccc(Br)cc5)nn4)cc3n(CCCc3ccccc3)c12", "growth": "80.7%"}
{"smiles": "[2H]c1nc(Nc2ncc(F)c(-c3cc(F)c4nc(C)n(C(C)C)c4c3)n2)c([2H])c([2H])c1CN1CCN(CC)CC1", "growth": "31.5%"}
{"smiles": "COc1cc(/C=C2/Oc3cc4occc4c(OC)c3C2=O)ccc1OCC(=O)Nc1ccncc1", "growth": "104%"}
{"smiles": "COc1ccc2c(c1)OC(N)=C(C#N)C2c1ccc(F)cc1", "note": "(stereo unspecified)", "growth": "5.87% (active)"}
{"smiles": "CCCCCCCCCCCCCCCCNc1ccccc1", "growth": "87.1%"}
{"smiles": "O=C(Nc1ccc(-n2ccc3c(NC(=O)c4ccccc4)ncnc32)cc1)c1cccc(C(F)(F)F)c1", "growth": "22%"}
{"smiles": "COc1ccc(/C(Cl)=N/N=C(\\Cl)c2cc(OC)c(OC)c(OC)c2)cc1OC(C)=O", "growth": "79.2%"}
{"smiles": "O=C1C(Cl)=C(Nc2ccccc2)C(=O)C(Cl)=C1Nc1ccccc1", "growth": "112%"}
{"smiles": "O=C(Nc1ccc(-n2cc(-c3ccncc3)c(-c3ccc(O)c(Cl)c3)n2)cc1)c1cc(C(F)(F)F)cc(C(F)(F)F)c1", "growth": "51.7%"}
{"smiles": "CCn1c(C)nc([N+](=O)[O-])c1Sc1nc(N)nc2nc[nH]c12", "growth": "29.3%"}
{"smiles": "Cc1cn(C2CC(N=[N+]=[N-])C(COP(=O)(O)OP(=O)(O)OP(=O)(O)O)O2)c(=O)[nH]c1=O", "note": "(stereo unspecified)", "growth": "99.8%"}
{"smiles": "COc1cc(/C=C\\c2cc(/C=C\\c3ccc(O)c(OC)c3)n(C(=O)CNc3ccccc3OC)n2)ccc1O", "growth": "109%"}
{"smiles": "COc1ccc(Cl)cc1NC(=O)c1cc2c([nH]1)-c1nc(NC(=O)C(C)C)sc1CC2", "growth": "87%"}
{"smiles": "O=C(/C=C/c1ccco1)c1cccc(Nc2nc(Nc3ccccc3)nc(Nc3ccccc3)n2)c1", "growth": "79.1%"}
{"smiles": "O=C(Nc1ccc(-n2ccc3c(NC(=O)c4ccccc4)ncnc32)cc1)Nc1ccc(Cl)c(C(F)(F)F)c1", "growth": "-85.8% (active)"}
{"smiles": "CN(C)CCCOc1c(Br)cc(/C=C/C(=O)N(C)CCc2cc(Br)c(OCCCN(C)C)c(Br)c2)cc1Br", "growth": "-19.1% (active)"}
{"smiles": "C=C(C)[C@@H]1C/C=C(\\COC(=O)[C@H](OC(C)=O)C(NC(=O)c2ccccc2)c2ccccc2)CC[C@H]2O[C@]2(C)CC/C=C(\\C)CC1", "note": "(stereo partly specified)", "growth": "62.8% [5 µM]"}
{"smiles": "COc1ccc(Cl)cc1NC(=O)c1cc2c([nH]1)-c1nc(NC(=O)C(C)(C)C)sc1CC2", "growth": "59.1%"}
{"smiles": "CC1CCC(C(C)C)C(NN)C1", "note": "(stereo unspecified)", "growth": "77.1%"}
{"smiles": "Cl[C@@H]1CCO[C@H](c2cc3ccccc3c3ccccc23)C1", "growth": "98.8%"}
{"smiles": "C[C@]12CC[C@@H]3c4ccc(O)c(N)c4CC[C@H]3[C@@H]1CC[C@@H]2O", "growth": "103%"}
{"smiles": "COc1ccc(/C=C/C(=O)c2ccc(-n3cc(CN4CCN(c5cc6c(cc5F)c(=O)c(C(=O)O)cn6C5CC5)CC4)nn3)cc2)cc1OC", "growth": "4.76% (active)"}
{"smiles": "COc1ccc(-c2nn(-c3ccc(NC(=O)c4ccc(Cl)c(C(F)(F)F)c4)cc3)cc2-c2ccncc2)cc1Cl", "growth": "-39.5% (active)"}
{"smiles": "O=C(O)c1cc2ccccc2cc1Nc1ccccc1", "growth": "117%"}
{"smiles": "COc1ccc(Cn2cc3c(c2-c2cc(OC)c(OC)c(OC)c2)CCc2c(CO)noc2-3)cc1", "growth": "8.14% (active)"}
{"smiles": "COc1cc(C(=O)N2CCN(C(=O)c3cc(OC)c(OCc4ccccc4)cc3N)CC2)c(N)cc1OCc1ccccc1", "growth": "116%"}
{"smiles": "Nc1ccc(S(=O)(=O)Nc2ccnn2-c2ccccc2)cc1", "growth": "109%"}
{"smiles": "COc1ccc(-c2nnc(SCC(=O)Nc3ccc(C(=O)/C=C/c4ccccc4)cc3)o2)cc1OC", "growth": "93.4%"}
{"smiles": "CCC(N)(C(=O)O)c1ccc(F)cc1", "note": "(stereo unspecified)", "growth": "94.9%"}
{"smiles": "COc1ccc(-c2c(C#N)cnc(N)c2-c2nc3cc(C)c(C)cc3[nH]2)cc1", "growth": "37.3%"}
{"smiles": "CC(C)(C)NCC(O)COc1c(Br)c(Br)c(Br)c2c1OC(C)(C)C2", "note": "(stereo unspecified)", "growth": "-72.7% (active)"}
{"smiles": "O=C1/C(=C/c2cccc3cnccc23)Cc2cc(F)ccc21", "growth": "94.6%"}
{"smiles": "COC(OC)C1(c2ccccc2)NC(=O)NC1=O", "note": "(stereo unspecified)", "growth": "106%"}
{"smiles": "c1cncc(-c2nc3ccccc3[nH]2)c1", "growth": "102%"}
